Results filed as inconclusive are left out. The source made the active and inactive calls. The calls were made as follows: active = hit-call score of the fitted dose curve at least 0.9, where 1 is the maximum; inconclusive = response in the unintended direction; inactive = score below 0.9.

The assay can be described thus: ACEA_ER_AUC_viability: ACEA Biosciences xCELLigence Real-Time Cell Analysis on Estrogen Receptor Agonism for Viability (AID 2283782).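 Also: continuous compound exposure with impedance area under curve over 80 h; hit means loss of impedance signal meaning reduced cell growth or viability.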 Here is the method: ACEA_ER is a cell-based, single-readout assay that uses T47D, a human breast cell line, with measurements taken at 80 hours after chemical dosing in a 96-well plate, although TO2 (mc0.srcf) used a 384-well plate. Differences in plate size can be ignored given data normalization.ACEA_ER_AUC_viability is one of two assay component(s) measured or calculated from the ACEA_ER assay. It is designed to make measurements of real-time cell-growth kinetics, a form of growth reporter, as detected with electrical impedance signals by Real-Time Cell Electrode Sensor (RT-CES) technology.Data from the assay component ACEA_ER_AUC_viability was analyzed in the positive analysis fitting direction relative to DMSO as the negative control and baseline of activity. Using a type of growth reporter, loss-of-signal activity can be used to understand changes in the viability. Furthermore, this assay endpoint can be referred to as a secondary readout, because this assay has produced multiple assay endpoints where this one serves a viability function. To generalize the intended target to other relatable targets, this assay endpoint is annotated to the cell cycle intended target family, where the subfamily is cytotoxicity.
The xCELLigence system Multi-E-Plate stations were used to measure the time-dependent response to chemicals. Each compound was tested in an eight-point, 1:4 serial dilution series starting at a maximum final concentration of 100 uM. A maximum starting concentration of 0.5% DMSO was present in the 100 uM chemical samples and was diluted along with the test article dilution series. The screen was performed in biological duplicate using two separate, 96-well, E-Plates 96 for each dilution series (n = 2). Positive controls (MG132 and E2) and a negative control (assay media) were tested in quadruplicate on each testing plate. Then, 0.5% and 0.125% DMSO were tested in duplicates in each plate to serve as solvent controls for the 2 highest concentrations of testing compounds: 100 uM and 25 uM. Reference compounds were tested with 8 concentrations with 1:5 serial dilutions. All screening was carried out by ACEA Biosciences, Inc. (San Diego, CA). T-47D cells purchased from ATCC were maintained in RPMI1640 media supplemented with 10% characterized fetal bovine serum (FBS). Before screening, T-47D cells were preconditioned in assay medium: phenol red-free RPMI1640 supplemented with 10% charcoal-stripped FBS. Cells were then detached and seeded in E-Plates 96 in assay medium. After overnight monitoring of growth once every hour, compounds were added to […] cells and remained in the medium until the end of the experiment. Cellular responses were then recorded once every 5 min for the first 5 h, and once every hour for an additional 100 h.
Turning to `CCC(C)(C)O`, the compound was called inactive. As a reminder, the AC50 is the midpoint of the concentration-response curve, whichever way the signal moves. Regarding `[CH3][Sn]([CH3])([Cl])[Cl]`, the AC50 is 21.3 µM (active). In the case of `[Cl][Sb]([Cl])[Cl]`, the AC50 is 87.8 µM (active). Consider `CC(C)C(=O)Cl`, for which the compound was called inactive. For the compound `c1ccc2c(c1)CCCC2`, the compound was classed as inactive. In the case of `CC(=O)/C=C/c1ccccc1`, the AC50 is 85.1 µM (active).

With `COc1cc(OC)nc(Oc2cccc(Oc3nc(OC)cc(OC)n3)c2C(=O)O)n1`, the compound was classed as inactive. Consider `c1ccc(Nc2ccc3ccccc3c2)cc1`, for which the AC50 is 87.1 µM (active). Same read-out and setting: to `CC(Cc1ccc(C(C)(C)C)cc1)CN1C[C@@H](C)O[C@@H](C)C1` (stereo not given in full) belongs 89.5 µM (active). For `CCC(Br)(CC)C(=O)NC(N)=O`, the compound was called inactive.

As for `COC(=O)C1(O)c2ccccc2-c2ccccc21`, the compound was called inactive.

In the case of `CCC1CCC(=O)O1` (stereo not given), the compound was classed as inactive.

As for `NNc1ccccc1`, the result was inactive. Same read-out and setting: to `Cc1ncc(C[n+]2csc(CCO)c2C)c(N)n1` belongs “inactive”. In the case of `CCCN(CCC)c1c([N+](=O)[O-])cc(S(C)(=O)=O)cc1[N+](=O)[O-]`, the AC50 is 50 µM (active). With `CC1OC(C)OC(C)O1` (stereo not given), the result was inactive. `O=C(O)c1ccccc1C(=O)Nc1cccc2ccccc12`: the AC50 is 85.4 µM (active). For the compound `O=C(O)COc1ccccc1`, the compound was called inactive. Still for that read-out and setting: next, `[Cl-].[Cl-].[Cl-].[Yb+3]`: “inactive”; `Cc1ccc(OP(=O)(Oc2ccc(C)cc2)Oc2ccc(C)cc2)cc1` (tested in a mixture with another compound): “inactive”. With `C[C@]12CC[C@H](O)C[C@H]1CC[C@@H]1[C@@H]2C[C@@H](O)[C@]2(C)[C@@H](C3=CC(=O)OC3)CC[C@]12O`, the AC50 was 1.75 µM (active). Turning to `Cc1cc(C)c(C2=C(OC(=O)CC(C)(C)C)C3(CCCC3)OC2=O)c(C)c1`, the call was inactive.

For `O=C(O)CCCc1ccc(N(CCCl)CCCl)cc1`, the half-maximal activity concentration (AC50) is 27.3 µM (active).

For the compound `C=CC(=O)OCCCCOC(=O)C=C`, the AC50 was 24.2 µM (active). Consider `CC1CCC(=O)O1` (stereo not given), for which the concentration at half-maximal activity (AC50) was 50 µM (active). In the case of `O=S(=O)(c1ccccc1)c1ccccc1`, the call was inactive. As to `CCCCCCCCCCCCCCCC[N+](C)(C)C`, the AC50 is 10.9 µM (active). For the compound `O=C(CCN1CC1)OCC(CO)(COC(=O)CCN1CC1)COC(=O)CCN1CC1`, the concentration at half-maximal activity (AC50) is 63.1 µM (active). Consider `Oc1ccc(Cl)cc1`, for which the outcome was inactive. Same read-out and setting: to `O=[N+]([O-])O` belongs “inactive”; to `C=COCCCl`, “inactive”. On the same count and under the same terms, to `CC(=O)C=Cc1ccccc1` belongs “inactive”. For `C=CC(=O)OCCO`, the half-maximal activity concentration (AC50) is 46.4 µM (active). Still for that read-out and setting: next, `O=S(=O)(O)O`: 6.09 µM (active). Take `CC(O)CN(CC(C)O)CC(C)O` (stereo not given): the result was inactive. For the compound `CCCCCCC1CCOC1=O` (stereo not given), the AC50 is 23.3 µM (active). Take `CC(C)CCCCCCCOP(=O)(Oc1ccccc1)Oc1ccccc1`: the compound was classed as inactive. Regarding `C[N+](C)(C)CC(=O)O`, the AC50 was 25.6 µM (active).

For `CCCN(CC1CC1)c1c([N+](=O)[O-])cc(C(F)(F)F)cc1[N+](=O)[O-]`, the half-maximal activity concentration (AC50) was 25.4 µM (active). Regarding `CC(C)C#N`, the compound was called inactive.

For the origin of these results see PubChem BioAssay (EPA / NIEHS).
